Activity calls are given as the source filed them. The call rests on the fitted dose curve; in most records, active means well fitted curve in the direction sought with a large enough effect; inconclusive means small, poorly fitted or top-dose-only effect, or another doubt; inactive means no such curve, though single readings can be large or run the other way.

The experiment can be described thus: qHTS for compounds that reverse cellular toxicity of Amyloid beta (A-beta) peptide in yeast: LOPAC Validation Assay (AID 720559). As to conditions: yeast expressing A-beta; series mostly up to 46.1 µM; growth rescue, positive = activation: at the top concentration. The source says:
The A-beta peptide is produced by the processing of the amyloid precursor protein (APP) by two proteases, beta and gamma secretases. […] A-beta42 is regarded as the most amyloidogenic form due to its hydrophobicity; however, precisely how A-beta42 induces neurotoxicity is unclear. To understand further this biology and its potential therapeutic implications for human neurodegenerative disease, a quantitative high-throughput screen for compounds that reverse the cellular toxicity of the A-beta peptide was developed.
A yeast based screen was used because it recapitulates the salient feature of protein mis-folding disorder accurately. This cell-based phenotypic screen provides a significant, unbiased advantage by letting the compounds and models inform us which proteins or pathways are most relevant. The ideal chemical candidates would therefore have activity in both our primary yeast and secondary neuronal toxicity assays, as well as in mouse models. They will be valuable tools for dissecting diverse protein homeostasis pathologies and could potentially become the focus for future pre-clinical development. For this […] assay, inhibition of A-beta rescues the toxic effect in the yeast cell, resulting in increase of signals.
NIH Chemical Genomics Center [NCGC]
NIH Molecular Libraries Probe Centers Network [MLPCN]
Assay Submitter (PI): Susan Lindquist, Whitehead Institute, Massachusetts Institute of Technology
[1] Vassar R,et al (1999). Beta-secretase cleavage of Alzheimer's amyloid precursor protein by the transmembrane aspartic protease BACE. Science. 286: 735-741.
[2] Yan R, et al (1999). Membrane-anchored aspartyl protease with Alzheimer's disease beta-secretase activity. Nature.
Two and a half microliter / well of yeast growth medium were dispensed in a 1536 assay plate. Compounds were pinned using the Kalypsys robotic system followed by addition of 2.5 uL / well yeast solution. The assay plates were incubated at 30 C. After 48 hr, the absorbance signal at 600 nm was obtained using the PerkinElmer ViewLux plate reader to assess yeast growth. The data was normalized to the positive control of an equimolar mixture of ferric chloride (FeCl3) and clioquinol and to the negative control DMSO.
On the technique in general: qHTS replaces the single test concentration by a dilution series.
Consider `C[N+](C)(C)CC#CCN1CCCC1=O`, for which the “growth rescue, positive = activation” value is -4.8% (inactive).

With `N[C@@H](CCl)C(=O)O`, the “growth rescue, positive = activation” value is -2.2% (inactive).

As to `CCCn1c(=O)c2[nH]c(C3CCCC3)nc2n(CCCOC(=O)c2ccc(S(=O)(=O)F)cc2)c1=O`, the “growth rescue, positive = activation” value is -0.953% (inactive).

Consider `OCc1cnc[nH]1`, for which the “growth rescue, positive = activation” value was 1.48% (inactive).

Take `Cc1sc2ccccc2c1CC1=NCCN1`: the “growth rescue, positive = activation” value was -2.3% (inactive).

Regarding `CNc1ccc2oc(C[C@H]3O[C@@]4(CC[C@H]3C)O[C@H]([C@H](C)C(=O)c3ccc[nH]3)[C@H](C)C[C@H]4C)nc2c1C(=O)O`, the “growth rescue, positive = activation” value is -61% (inactive).

Turning to `N#C/C(=C/c1ccc(O)c(O)c1)C(N)=S`, the “growth rescue, positive = activation” value was 4.94% (inactive).

Regarding `NCCCP(=O)(O)O`, the “growth rescue, positive = activation” value is -0.253% (inactive).

Regarding `NC(N)=Nc1ccc2[nH]c3c(c2c1)C[C@@]1(O)[C@H]2Cc4ccc(O)c5c4[C@@]1(CCN2CC1CC1)[C@H]3O5`, the “growth rescue, positive = activation” value was -62.1% (inactive).

Take `CCCN(CCC)CCc1c[nH]c2ccc(C(N)=O)cc12`: the “growth rescue, positive = activation” value was -0.44% (inactive).

Consider `CCCC[N+]1(C)C2CC(OC(=O)[C@H](CO)c3ccccc3)CC1C1OC12` (stereo not given in full), for which the “growth rescue, positive = activation” value is -1.29% (inactive).

As to `COc1ccc2[nH]c3c(c2c1)CCNC3`, the “growth rescue, positive = activation” value is -10.7% (inactive).

As to `CC(=O)OCC1=C(C(=O)O)N2C(=O)[C@@H](NC(=O)CCC[C@@H](N)C(=O)O)[C@H]2SC1`, the “growth rescue, positive = activation” value is 11.2% (inactive).

As for `NCCc1c[nH]c2ccc(C(N)=O)cc12`, the “growth rescue, positive = activation” value is -7.31% (inactive).

Take `COc1ccc2c(c1)/C(=C/c1cnc[nH]1)C(=O)N2`: the “growth rescue, positive = activation” value was 7.18% (inactive).

For the compound `NC(Cc1cc(O)c(O)cc1O)C(=O)O` (stereo not given), the “growth rescue, positive = activation” value was -3.86% (inactive).

For `N=C(N)c1ccc(CS(=O)(=O)F)cc1`, the “growth rescue, positive = activation” value is -0.806% (inactive).

Consider `COc1ccc2c(c1)C13CCCCC1C(C2)N(C)CC3` (stereo not given), for which the “growth rescue, positive = activation” value was -3.7% (inactive).

On to `Ic1ccccc1CNC1C2CCN(CC2)C1C(c1ccccc1)c1ccccc1` (stereo not given), for which the “growth rescue, positive = activation” value is -10.7% (inactive).

Turning to `C=CCN1CCc2cccc3c2[C@H]1Cc1ccc(O)c(O)c1-3`, the “growth rescue, positive = activation” value is 8% (inactive).

With `C[C@@H]1O[C@@H](O[C@H]2C[C@@H](O)[C@]3(CO)[C@@H]4C(CC[C@]3(O)C2)[C@@]2(O)CC[C@H]([C@@H]3COC(=O)C3)[C@@]2(C)C[C@H]4O)[C@H](O)[C@H](O)[C@H]1O` (stereo not given in full), the “growth rescue, positive = activation” value is -2.33% (inactive).

On to `C[N+](C)(C)CC#CCOC(=O)Nc1cccc(Cl)c1`, for which the “growth rescue, positive = activation” value was -9.35% (inactive).

Turning to `Cc1c2ccncc2c(C)c2c1[nH]c1ccccc12`, the “growth rescue, positive = activation” value was -2.37% (inactive).

As to `CN1C2CCC1CC(OC(c1ccccc1)c1ccccc1N)C2` (stereo not given), the “growth rescue, positive = activation” value is 6.84% (inactive).

Regarding `NC(CCCCCP(=O)(O)O)C(=O)O` (stereo not given), the “growth rescue, positive = activation” value was -4.69% (inactive).

As for `CN1CC[C@@]2(C)c3cc(OC(=O)Nc4ccccc4)ccc3N(C)[C@@H]12`, the “growth rescue, positive = activation” value was -1.84% (inactive).

`CCCN(CCC)[C@@H]1CCc2cccc(O)c2C1`: the “growth rescue, positive = activation” value is -3.25% (inactive).

As for `C[C@@H]1[C@@H]2Cc3ccc(O)cc3[C@@]1(C)CCN2CC1CC1`, the “growth rescue, positive = activation” value is -2.6% (inactive).

Consider `CC(Cc1ccc(OCC(=O)O)cc1)NCC(O)c1cccc(Cl)c1` (stereo not given), for which the “growth rescue, positive = activation” value was 8.71% (inactive).

As to `Oc1ccc2c3c1O[C@H]1c4oc5ccccc5c4C[C@@]4(O)C(C2)N(CC2CC2)CCC314` (stereo not given in full), the “growth rescue, positive = activation” value is -1.85% (inactive).

`CCCN1CC[C@@H]2c3cc(O)ccc3CC[C@@H]21`: the “growth rescue, positive = activation” value is -0.795% (inactive).

Regarding `C[C@@H]1O[C@H](C[N+](C)(C)C)CS1`, the “growth rescue, positive = activation” value was -2.42% (inactive).

For `COc1ccc2c(c1)c(CCN1CCOCC1)c(C)n2C(=O)c1cccc(Cl)c1Cl`, the “growth rescue, positive = activation” value was 7.42% (inactive).

`O=[N+]([O-])c1cc(O)c(O)c([N+](=O)[O-])c1`: the “growth rescue, positive = activation” value was -7.98% (inactive).

For `CC(N)Cc1c[nH]c2ccc(OCc3cccs3)cc12` (stereo not given), the “growth rescue, positive = activation” value is -3.48% (inactive).

Turning to `CN1CCc2cccc(Cl)c2CC1`, the “growth rescue, positive = activation” value was -5.82% (inactive).

As for `Nc1ccc(CCN2CCN(c3cccc(C(F)(F)F)c3)CC2)cc1`, the “growth rescue, positive = activation” value was -2.16% (inactive).

On to `CN1CCC(c2c[nH]c3ccc(O)cc23)CC1`, for which the “growth rescue, positive = activation” value is 25.4% (inactive).

Turning to `C[N+]1(C)CCN(c2ccccc2)CC1`, the “growth rescue, positive = activation” value is -3.58% (inactive).

With `NNC(=O)c1ccc(O)cc1`, the “growth rescue, positive = activation” value is -5.59% (inactive).

These data come from PubChem BioAssay (NCATS).
